Values joined by “and” are separate entries in the source; they are usually repeats but may differ in a detail not shown here. Equal values may be shown once. Hit rate of the full screen: of about 390,000 compounds, about 4,000 (1%) were called active. Not shown: some 7% with an inconclusive outcome. The entries come from a sample that favours actives as a whole. Values without a mark were called inactive. Calls follow the shape of the dose curve; as a rule, active = well fitted inhibition curve with a large enough effect; inconclusive = small, poorly fitted or top-dose-only effect, or another doubt; inactive = no such curve, though single readings can be large or run the other way.
Potency is read from the fitted curve at half-maximal effect.

The target of the assay is DNA polymerase iota (Homo sapiens) (UniProt Q9UNA4). Nature of the assay: qHTS for Inhibitors of Polymerase Iota. To be noted: Pol iota fluorescent replication assay, 10 min; series mostly up to 115 µM; activity, negative = inhibition: at the top concentration. In a few lines: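 Pol iota at 10 nM preincubated 15 min with compounds at room temperature; reaction started with fluorescent substrate, 50 nM final. Fluorescence read kinetically at 0 and 10 min; buffer-only wells as negative control.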
Sequence of DNA polymerase iota (Homo sapiens) (Q9UNA4 whole entry, looked up): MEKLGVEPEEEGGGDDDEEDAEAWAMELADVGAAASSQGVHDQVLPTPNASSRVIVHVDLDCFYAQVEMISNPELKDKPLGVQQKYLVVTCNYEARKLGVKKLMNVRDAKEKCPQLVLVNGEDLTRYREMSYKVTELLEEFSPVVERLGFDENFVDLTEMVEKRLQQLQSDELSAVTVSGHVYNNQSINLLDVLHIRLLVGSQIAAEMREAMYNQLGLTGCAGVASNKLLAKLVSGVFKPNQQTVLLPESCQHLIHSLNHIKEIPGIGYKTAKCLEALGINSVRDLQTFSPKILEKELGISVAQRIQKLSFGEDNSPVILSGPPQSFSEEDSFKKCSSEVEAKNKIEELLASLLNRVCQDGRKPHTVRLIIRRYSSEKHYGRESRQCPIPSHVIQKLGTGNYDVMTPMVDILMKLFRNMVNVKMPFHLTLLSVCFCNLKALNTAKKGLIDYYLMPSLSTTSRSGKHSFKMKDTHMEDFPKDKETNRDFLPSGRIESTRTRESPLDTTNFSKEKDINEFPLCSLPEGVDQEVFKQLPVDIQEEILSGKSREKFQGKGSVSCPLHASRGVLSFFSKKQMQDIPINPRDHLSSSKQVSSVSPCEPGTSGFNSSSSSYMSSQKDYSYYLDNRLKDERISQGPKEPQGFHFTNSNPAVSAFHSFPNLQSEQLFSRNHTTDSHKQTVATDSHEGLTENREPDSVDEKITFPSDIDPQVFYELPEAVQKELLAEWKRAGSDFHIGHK
On the technique in general: In qHTS, concentration-response curves come from the screen itself.
Take `Cc1ccc(/C=C/C(=O)Nc2ccc([N+](=O)[O-])c(NC(=O)/C=C/c3ccc(C)o3)c2)o1`: the Potency was 25.1 µM (active). In the case of `COc1cc2nc(N3CCCN(C)CC3)nc(NC3CC3)c2cc1OC`, the “activity, negative = inhibition” value is 28.6%. In the case of `CN(C)C(CNC(=O)c1ccc(OCc2cn3ccccc3n2)cc1)c1ccco1` (centres undefined), the Potency was 22.4 µM (active). `O=C(COC(=O)/C=C/c1ccc(Br)o1)Nc1cccc(S(=O)(=O)N2CCOCC2)c1`: the Potency was 20 µM (active).

Turning to `Fc1ccc(-c2ccc(-c3nn4c(-c5ccco5)nnc4s3)o2)cc1`, the “activity, negative = inhibition” value was -5.94%. Same read-out and setting: then `CCC(CC)C(=O)Nc1ccc(S(=O)(=O)Nc2nccs2)cc1`, with 111%. The same measure, in the same setting: then `Cc1ccc(C(=O)CC2(O)C(=O)N(CCc3ccccc3)c3ccc(Br)cc32)cc1` (centres undefined), with 14.1%. Still for that read-out and setting: under `CC(C)CNC(=O)COC(=O)/C=C/c1ccco1` stands -29.3%. As for `Clc1cccc[n+]1CCCC[n+]1ccccc1Cl`, the “activity, negative = inhibition” value is 3.89%.

Regarding `O=C(N/N=C/c1cccc(OC(=O)c2ccc([N+](=O)[O-])cc2)c1)c1cccnc1`, the “activity, negative = inhibition” value is 148%. On the same count and under the same terms, then `O=C(CCc1nnc2ccc(NCc3ccco3)nn12)Nc1cc(F)ccc1F`, with -12.4%. For `COC1=C(N2CCOCC2)C(=O)c2ccccc2C1=O`, the Potency was 14.1 µM (active). Regarding `c1ccc(-n2nnnc2N2CCOCC2)cc1`, the “activity, negative = inhibition” value is 9.14%. Same read-out and setting: then `Cc1ccc(CCNC(=O)c2ccc(CNS(=O)(=O)c3ccc(C)cc3)cc2)cc1`, with 3%. In the case of `COc1ccc(Cn2c(=O)n(-c3ccccc3C)c(=O)c3c4c(sc32)CN(C(C)=O)CC4)cc1`, the “activity, negative = inhibition” value is 26.2%. On to `CN(Cc1ccccc1)c1ccc(-c2nc(-c3ccccc3)no2)cc1[N+](=O)[O-]`, for which the “activity, negative = inhibition” value was 51.2%.

On to `COc1ccc(CCC(=O)OCC(=O)Nc2ccc(C)c(S(=O)(=O)N(C)C)c2)cc1`, for which the Potency was 89.1 µM (active). With `O=C1CCCc2cc(S(=O)(=O)N3CCCC(C(=O)NCc4ccccc4)C3)ccc2N1` (centres undefined), the “activity, negative = inhibition” value was 4.68%.

As for `Cc1ccccc1CN1CCC(CNC(=O)c2c(C)oc3ncnc(N4CCCCC4)c23)CC1`, the “activity, negative = inhibition” value was -25.9%.

Take `C=CCNC(=O)CSc1nc2scc(-c3ccco3)c2c(=O)n1CC=C`: the Potency was 44.7 µM (active). Consider `O=C(COC(=O)c1ccccc1OCCOc1ccccc1)Nc1cccc(Br)c1`, for which the “activity, negative = inhibition” value was -0.106%.

Regarding `CC1=NN(c2ccc(Cl)c(C(=O)O)c2)C(=O)/C1=C/c1ccc(-c2ccccc2[N+](=O)[O-])o1`, the Potency is 1.41 µM (active).

For `CC/C=C/C(=O)N1CC2(CC(c3cccc(NC(=O)CC)c3)=NO2)C[C@H]1C(N)=O` (some centres undefined), the “activity, negative = inhibition” value was 13.9%. The same measure, in the same setting: then `Cc1csc[n+]1CCC1CCCCC1`, with 42.3%; and `Cc1c(NC(=O)C(C)(C)C)cccc1-c1nc2ccccc2s1`, with 11.4%.

With `CCc1ccc(Nc2nn3c(=O)c4cc5c(cc4nc3s2)OCO5)cc1`, the “activity, negative = inhibition” value was -22.5%.

In the case of `CC(=O)c1ccc(S(=O)(=O)Nc2ccc(-c3ccc4nncn4n3)cc2)cc1`, the Potency is 50.1 µM (active). For the compound `CCc1cc2c(cc3c(=O)n(CC(=O)N4CCN(c5cc(Cl)ccc5C)CC4)nc(CC)n32)s1`, the “activity, negative = inhibition” value is 37.4%. The same measure, in the same setting: then `CC(C)(C)OC(=O)N1CCC(c2c(C(=O)Nc3ccc4c(c3)OCO4)cnn2-c2ccccc2)CC1`, with 16.7%. Still for that read-out and setting: then `O=C(Cc1ccccc1)Nc1sc2c(c1C(=O)Nc1ccc(Br)cc1)CCC2`, with 16.3%. As for `OC[C@H]1O[C@@H](n2cnc3c(NC4CCCC4)ncnc32)[C@H](O)[C@H]1O`, the “activity, negative = inhibition” value was -2.79% [at 58.9 µM]. For `CCc1nnc2c3ccccc3nc(N3CCN(c4ccc(C)cc4C)CC3)n12`, the “activity, negative = inhibition” value was 37.9%. Consider `CC(=O)c1ccc(NC(=O)c2nc3nc(C)cc(C(F)F)n3n2)cc1`, for which the “activity, negative = inhibition” value was -14.5%. With `CCOc1cc(C(=O)O)ccc1OCCOc1ccccc1`, the “activity, negative = inhibition” value was 21.3%. As to `Cc1ccc2onc(CC(=O)N3CCN(c4ccc(Cl)cc4)CC3)c2c1`, the “activity, negative = inhibition” value is 9.13%. Same read-out and setting: under `COc1ccc(/C=C/C(=O)NC(=S)N2CCCC(C(N)=O)C2)cc1` (centres undefined) stands -20.3%; under `CC1CCN(c2ccc([N+](=O)[O-])cc2C(N)=O)CC1`, 0.643%.

Turning to `O=c1/c(=C/c2ccc(CNS(=O)(=O)c3ccccc3)o2)sc2n1CCN=2`, the Potency is 35.5 µM (active).

For the compound `CCOc1ccc(C(=O)COC(=O)c2ccc(-n3cnnn3)cc2)cc1`, the “activity, negative = inhibition” value is 32.9%. The same measure, in the same setting: then `Cc1ccc(NC(=O)Cn2cnc3nc4c(cc3c2=O)CCCC4)cc1Cl`, with -12.5%; and `CC(C)(C)c1ccc(C(=O)NCc2nnc(SCC(=O)N3CCCc4ccccc43)n2-c2ccccc2)cc1`, with 16.9%; and `CC1CCN(c2nc3ccc(C(=O)N4CCN(c5ccccc5)CC4)cc3s2)CC1`, with -4.14%.

For `CCc1cc(=O)oc2c(C)c(OCC(=O)NCCN3CCOCC3)ccc12`, the Potency is 79.4 µM (active).

Regarding `Cc1ccsc1C(=O)OCC(=O)NCCc1ccccc1`, the “activity, negative = inhibition” value was 31.7%. In the case of `Cc1ccc(OCC(=O)Nc2ccccc2C(=O)NC2CC2)cc1C`, the “activity, negative = inhibition” value is 11.7%. Take `CC(=O)Nc1c2c(nn1-c1cccc(C)c1)CSC2`: the Potency is 50.1 µM (active). On to `COc1ccccc1/C=C/C=N/n1c(-c2ccc(Cl)cc2Cl)n[nH]c1=S`, for which the “activity, negative = inhibition” value is 23.2%. Same read-out and setting: under `COc1ccc(-c2nc(S(=O)(=O)c3ccccc3)c(N3CCCCC3)o2)cc1` stands 8.68%. Regarding `CCc1ccc(-c2cc(C(=O)NN3CCN(C)CC3)c3ccccc3n2)cc1`, the “activity, negative = inhibition” value is 25.1%. On the same count and under the same terms, under `CN(Cc1ccccc1)C(=O)c1cn(C)c2ccc(S(=O)(=O)N(C)C3CCCCC3)cc2c1=O` stands 29.5%; under `CCC(C)N(c1ccc(/C=C/c2ccnc3ccccc23)cc1)C(C)CC` (centres undefined), 10%. Turning to `CCN(CC)S(=O)(=O)c1ccc2c(c1)N(CC(=O)NCc1ccccc1)C(=O)CS2`, the “activity, negative = inhibition” value is 13.7%.

With `O=C(Nc1ccccc1Cl)N1CCC(CN2CCCC2)CC1`, the “activity, negative = inhibition” value was -25.7%.

As to `O=C(NCCc1ccc(Cl)cc1)c1ccc2c(c1)N(Cc1ccc(F)cc1)C(=O)CS2`, the “activity, negative = inhibition” value is -20.5%. For `O=c1[nH]n(-c2ccc([N+](=O)[O-])cc2)c(=O)c2ccccc12`, the Potency is 10 µM (active).

`OC(CBr)CN1CCCCC1` (centres undefined): the “activity, negative = inhibition” value was 21.6%. The same measure, in the same setting: under `COc1ccc(-c2nc(=N)sn2-c2ccccc2)cc1` stands -18.6%; under `Cc1noc2ncnc(NCc3ccccc3Cl)c12`, -9.96%. The same measure, in the same setting: under `O=C(COc1ccc([N+](=O)[O-])cc1)Nc1cccc(C(=O)Nc2ccccc2C(=O)O)c1` stands 4.15%. On to `O=C(COc1ccc(Cl)cc1)N1CCN(S(=O)(=O)c2ccc(Cl)cc2)CC1`, for which the “activity, negative = inhibition” value was 0.841%. In the case of `COc1ccc(Cn2c(C(=O)O)c(CNCCc3cccs3)c3ccc(OC)cc32)cc1`, the “activity, negative = inhibition” value is 2.33%. On to `O=C1/C(=C\c2ccc([N+](=O)[O-])cc2)CS(=O)(=O)C/C1=C/c1ccc([N+](=O)[O-])cc1`, for which the Potency is 11.2 µM (active). Take `O=C(Nc1ccc(F)cc1F)c1ccc2c(=O)n3c(nc2c1)CCCCC3`: the “activity, negative = inhibition” value was -8.57%.

For `COc1ccc(-c2[nH]c3c(c2-c2c(-n4cccc4)n(C)c(=O)n(C)c2=O)c(=O)n(C)c(=O)n3C)cc1`, the “activity, negative = inhibition” value is 33.3%. The same measure, in the same setting: then `NC1=NC(c2cc(F)cc(F)c2)n2c(nc3ccccc32)N1` (centres undefined), with 4.72%. Turning to `CC(C)c1ccc(Nc2nnc(SCC(=O)c3nnc(-c4ccccc4)o3)s2)cc1`, the Potency is 22.4 µM (active). `COc1cc(N/C=C2\CC(=O)NC(C)=C2C#N)cc(OC)c1OC`: the Potency is 10 µM (active). `CC(=O)c1ccc(S(=O)(=O)N2CCN(C(=O)/C=C/c3ccc4ccccc4n3)CC2)cc1`: the Potency is 44.7 µM (active).

On to `CC1(C)CC(=O)C(N=Nc2ccc(S(=O)(=O)N3CCCCCC3)cc2)=C(O)C1`, for which the “activity, negative = inhibition” value was 9.92%. On the same count and under the same terms, under `O=C(O)c1ccc(Cn2c(SCc3ccc(F)cc3)nc3ccncc32)cc1` stands -4.26%; under `Cc1cc(NC(=O)CSc2ncc(C(=O)Nc3ccc(Cl)cc3)c(=O)n2C)no1`, -8.21%; under `O=C(NCCc1csc(-c2ccc(C(F)(F)F)cc2)n1)C(=O)Nc1ccc(F)c(Cl)c1`, 20.5%. The same measure, in the same setting: under `O=C(Cn1c(=O)n(-c2ccc(F)cc2)c(=O)c2sc3ccccc3c21)NC1CCCC1` stands -2.5%.

As to `CO/N=C(\C(=O)N[C@@H]1C(=O)N2C(C(=O)O)=C(COC(C)=O)CS[C@H]12)c1csc(N)n1` (stereo in doubt), the Potency is 20 µM (active) and 17.8 µM (active) and 11.2 µM (active).

As to `CCOc1cccc2c1N[C@@H](c1ccc(C(=O)O)cc1)[C@H]1CC=C[C@@H]21`, the Potency was 5.62 µM (active). Take `COc1cc(NS(=O)(=O)c2ccc3c(c2)OCC(C(=O)N2CCCC2)O3)cc(OC)c1` (centres undefined): the “activity, negative = inhibition” value was 8.22%. Still for that read-out and setting: then `Cc1cc(F)ccc1NS(=O)(=O)c1ccc(-n2cccn2)cc1`, with 1.94%. On to `CN(c1ccc(O)cc1)c1nc(-c2cccnc2)cs1`, for which the “activity, negative = inhibition” value was 5.31%.

On to `O=C(c1ccc2c(c1)N(Cc1ccccc1)C(=O)c1ccccc1S2(=O)=O)N1CCCC1`, for which the “activity, negative = inhibition” value is 10.1%. On the same count and under the same terms, under `Nc1ccc(/C=C/c2ccnc3ccccc23)c([N+](=O)[O-])c1` stands 28.7%; under `OC(Cc1ccc2ccccc2n1)c1ccc(Cl)c(Cl)c1` (centres undefined), 13.3%. Same read-out and setting: under `COc1cccc(CNC(=O)c2n[nH]c3ccccc23)c1` stands 58.2%; under `O=C(N/N=C/c1ccco1)c1ccc(NC(=O)C2CC2)cc1`, -9.3%. On the same count and under the same terms, then `CCc1cccc(NC(=O)CN(C)S(=O)(=O)c2ccc3[nH]c4c(c3c2)CCCC4)c1`, with 1.4%. As for `CCOC(=O)N1CCC(N2Cc3cccc(C(=O)Nc4c(C)cccc4CC)c3C2=O)CC1`, the “activity, negative = inhibition” value was 19.9%. Still for that read-out and setting: under `COc1cc2c(cc1OC)C(COc1ccc(F)cc1)N(C(=O)c1ccccc1F)CC2` (centres undefined) stands 3.48%. Regarding `Cc1ccc2c(=O)c(C(=O)c3cccc(Cl)c3)cn(CC(=O)NCc3ccccc3)c2n1`, the “activity, negative = inhibition” value was -2.34%.

As to `O=C(CN1C(=O)COc2ccccc21)Nc1ccc(F)cc1`, the “activity, negative = inhibition” value is 25.2%. On the same count and under the same terms, under `CCOC(=O)c1sc2nc(CSCC(=O)OCc3ccc(C(=O)OC)o3)[nH]c(=O)c2c1C` stands 23.8%. The same measure, in the same setting: under `Cc1ccc(N2CC(c3nnc(Cc4ccccc4Cl)o3)CC2=O)cc1` (centres undefined) stands -8.99%.

For the compound `Cc1[nH]c2ccccc2c1C(=O)C(=O)N(C)c1ccccc1`, the “activity, negative = inhibition” value is 27.1%. For `Cc1ccc2nc(COc3cccc(NC(=O)c4cccc(Cl)c4)c3)cc(=O)n2c1`, the Potency is 89.1 µM (active). For `N#Cc1cccc(OC(=O)c2ccc3c(=O)n4c(nc3c2)CCC4)c1`, the Potency is 20 µM (active). In the case of `Cc1ccc(C)c2sc(NC(=O)c3ccc(S(=O)(=O)N4CCCC4)cc3)nc12`, the “activity, negative = inhibition” value is 13.9%.

The record behind these values is PubChem BioAssay AID588590 (National Center for Advancing Translational Sciences (NCATS), 2011).
